Our source for the outcome values is PubChem BioAssay (EPA / NIEHS).

Records with an inconclusive call do not appear. Active and inactive are the calls of the source. How the source made its calls: active means hit-call score of the fitted dose curve at least 0.9, where 1 is the maximum; inconclusive means response in the unintended direction; inactive means score below 0.9.

Read-out in this assay: xenobiotic metabolism (CYP2C9), CYP2C9 (gene 1559)
The assay can be described thus: CLD_CYP2C9_6hr: CellzDirect (CLD) Gene Expression Assay for xenobiotic metabolism (CYP2C9) at 6 hours (AID 2283664). As to the method:
CLD_6hr is a cell-based, multiplexed-readout assay that uses hepatocyte, a human liver primary cell, with measurements taken at 6 hours after chemical dosing in a 96-well plate.CLD_CYP2C9_6hr is one of 16 assay component(s) measured or calculated from the CLD_6hr assay. It is designed to make measurements of mRNA induction, a form of inducible reporter, as detected with chemiluminescence signals by Quantitative Nuclease Protection Assay (qNPA) technology.Data from the assay component CLD_CYP2C9_6hr was analyzed at the endpoint, CLD_CYP2C9_6hr, in the positive analysis fitting direction relative to DMSO as the negative control and baseline of activity. Using a type of inducible reporter, gain-of-signal activity can be used to understand changes in the reporter gene as they relate to the gene CYP2C9. Furthermore, this assay endpoint can be referred to as a primary readout. To generalize the intended target to other relatable targets, this assay endpoint is annotated to the cyp intended target family, where subfamily is xenobiotic metabolism.
Human hepatocyte cultures were treated daily for two consecutive days with fresh dosing solutions containing appropriate concentrations of the 320 ToxCast chemicals (chemical identities were blinded to CellzDirect and other ToxCast collaborators), vehicle control (0.2% DMSO), and positive control inducers as summarized in Table 1. Due to the large number of treatment groups and chemicals examined, the ToxCast chemicals were divided into two groups (spanning two independent cultures of hepatocytes from separate donor preparations (Hu778: ToxCast plates 1 and 2; Hu776: ToxCast plates 3 and 4). Each preparation of human hepatocyte cultures was treated with respective vehicle control, medium only control, set of six positive controls/reference chemicals for the five hepatic receptor pathways, and a subset of eight of the ToxCast chemicals (indoxacarb, pyrithiobac-sodium, norflurazon, cyhalofop-butyl, methomyl, thiram, acetochlor, and propiconazole). These replicate data, coupled with internal replicates designed within the blinded ToxCast chemical library, provided additional data to evaluate interindividual differences between hepatocyte preparations and their potential impact on chemical profiles.Cell morphology and integrity were evaluated using phase-contrast microscopy as an indicator of hepatocyte cell health (Tyson & Green, 1987). Cultures for each treatment group (i.e., media, vehicle [0.2% DMSO], positive control inducers [multiple concentrations], and the ToxCast chemicals [multiple concentrations]) were observed and cell morphology was assessed relative to vehicle control cultures at each harvest time point (0, 6, 24, or 48 h). […] Images were evaluated at the conclusion of the study to assess changes in cell integrity and account for the effects of chemical exposure on uncharacteristic changes in concentration-dependent gene expression profiles. The results from these determinations of apparent cytotoxicity were annotated (yes/no) alongside the corresponding qNPA data for reference.At the conclusion of each treatment period, hepatocyte cultures (96-well) were washed with 1 volume of HBSS, lysed by addition of 25 ul ArrayPlate lysis buffer (HTG, Tucson, AZ), and 70 ul/well of Denaturation Oil, denatured by incubation at 95C for 10 min, and frozen at approximately -70C until analysis by nuclease protection assay (qNPA) (Roberts et al., 2007). For qNPA analysis, cell lysates were thawed at 50C for approximately 30 min, qNPA probes were added, and samples were incubated at 95C for 10 min to begin the detection process by denaturing the target RNA, dissociating the duplexes and secondary structure hybridization. At the conclusion of the hybridization period, S1 nuclease reagent was added to each sample to digest all nonprotected nucleotides at 50C for 60-90 min. […]
For `COC(=O)c1ccccc1C(=O)OC`, the result was inactive.

For the compound `COc1nc(NC(C)C)nc(NC(C)C)n1`, the compound was called inactive.

In the case of `COc1nc(C)nc(NC(=O)NS(=O)(=O)c2ccccc2CCC(F)(F)F)n1`, the call was inactive.

Take `CCOC(=O)C(Cl)Cc1cc(-n2nc(C)n(C(F)F)c2=O)c(F)cc1Cl` (centres undefined): the compound was classed as inactive. With `COc1nc(C)nc(NC(=O)NS(=O)(=O)c2ccccc2Cl)n1` the entry was “inactive”; with `COC(=O)C=C(C)OP(=O)(OC)OC`, “inactive”; with `Cc1cc(Cl)ccc1OCC(=O)O`, “inactive”. `C#CCOS(=O)OC1CCCCC1Oc1ccc(C(C)(C)C)cc1` (centres undefined): the outcome was inactive.

As to `COP(=S)(OC)Oc1nc(Cl)c(Cl)cc1Cl`, the call was inactive. With `C=CCC1=C(C)C(OC(=O)C2C(C=C(C)C)C2(C)C)CC1=O` (centres undefined) the entry was “inactive”; with `OC(c1ccc(Cl)cc1)(c1cncnc1)c1ccccc1Cl` (centres undefined), “inactive”; with `CNC(=S)S`, “inactive”. With `CCNc1nc(Cl)nc(NCC)n1` the entry was “inactive”. Regarding `CCCN(CCC)c1c([N+](=O)[O-])cc(S(N)(=O)=O)cc1[N+](=O)[O-]`, the compound was called inactive. Next, `CNC(=O)ON=CC(C)(C)SC`: “inactive”. Next, `O=C(O)COc1nc(Cl)c(Cl)cc1Cl`: “inactive”; `CC(C)C1(C)N=C(c2nc3ccccc3cc2C(=O)O)NC1=O` (centres undefined): “inactive”. Consider `O=C(O)c1nc(Cl)ccc1Cl`, for which the outcome was inactive. With `CCCCC(CC)COC(=O)c1ccccc1C(=O)OCC(CC)CCCC` (centres undefined) the entry was “inactive”. Next, `COC(=O)N(OC)c1ccccc1COc1ccn(-c2ccc(Cl)cc2)n1`: “inactive”; `CCCCOC(=O)c1ccccc1C(=O)OCCCC`: “inactive”; `COc1cnc(OC)n2nc(NS(=O)(=O)c3c(OCC(F)F)cccc3C(F)(F)F)nc12`: “inactive”.

As for `Fc1ccc(Oc2ccnc3cc(Cl)cc(Cl)c23)cc1`, the outcome was inactive. Next, `Oc1ccccc1-c1ccccc1`: “inactive”.
